# DUSP3 inh: blocks the human dual specificity phosphatase VHR1 | inhibition, % at 20 µM | 50,000 compounds, 0.7% hits | recombinant VHR phosphatase, colorimetric substrate read-out; in the data active means inhibition above about 60%
# Target sequence (P51452 whole entry, looked up): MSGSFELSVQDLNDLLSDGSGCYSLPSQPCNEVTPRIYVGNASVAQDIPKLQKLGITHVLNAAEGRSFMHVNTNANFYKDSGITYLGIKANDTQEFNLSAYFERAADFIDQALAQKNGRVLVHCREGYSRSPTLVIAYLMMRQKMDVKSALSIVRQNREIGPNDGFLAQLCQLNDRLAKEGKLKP
# Hits are given with their value; . = inactive. The entries come from a sample that favours hits as a whole.
SMILES,DUSP3 inh
O=C(NCc1cccnc1)c1ccc(C#Cc2ccccc2)cc1,.
Cc1ccc(C(=O)Nc2cccc([N+](=O)[O-])c2C)cc1C,.
Cc1ccc(C)c(S(=O)(=O)Nc2cc(Br)c(O)c3ccccc23)c1,.
COc1cccc(C2C(C(=O)OC3CCCC3)=C(C)NC3=C2C(=O)CC(C)(C)C3)c1 (configuration not stated),.
CC(C)(C)c1ccc(OCCOc2ccc(/C=N/n3cnnc3)cc2)cc1,.
C=CCOc1ccc(/C=C2\C(=O)N(C)C(C)=C2C(=O)OC)cc1OC,.
CC(C)(C)c1ccc(Cn2c(-c3nonc3N)nc3ccccc32)cc1,60
O=C1NC(=O)/C(=C\c2cc3c(cc2Br)OCO3)S1,.
Cc1ccc(N2NC(=O)/C(=C/c3ccc(C)c([N+](=O)[O-])c3)C2=O)cc1Cl,.
CC(Oc1ccccc1)C(=O)Nc1cc(Cl)cc(Cl)c1 (configuration not stated),.
CCOc1cc(C(=O)Nc2sc(C(=O)N(CC)CC)c(C)c2C(=O)OC(C)C)cc(OCC)c1OCC,.
COc1cccc(-c2cc(C(=O)Nc3nn[nH]n3)c3ccccc3n2)c1,.
CCOc1ccc(N2C(=O)/C(=C/c3ccc(I)o3)C(=O)NC2=S)cc1,85
O=C(CSc1nnnn1-c1ccccc1)Nc1nncs1,.
COc1ccc(C2CC(C(F)(F)F)n3nc(C(=O)Nc4ccc5c(c4)OCO5)c(Cl)c3N2)cc1OC (configuration not stated),.
O=C1NC(=S)N(c2ccc(Br)cc2)C(=O)/C1=C/c1ccc(-c2ccc(C(=O)O)cc2)o1,78
CC(C)=C1C(=O)NN(c2ccccc2)C1=O,83
O=C(Nc1cccc2ccccc12)C1(c2ccccc2)CC1(Cl)Cl (configuration not stated),118
COC(=O)COc1ccc(/C=C2\C(=O)NC(=O)N(c3ccc(C(C)C)cc3)C2=O)cc1OC,.
O=C1NC(=S)N(c2ccccc2)C(=O)/C1=C/c1ccc(-c2ccc(Cl)c(C(=O)O)c2)o1,.
CCOc1c(/C=C(\C#N)C(N)=O)c2ccccc2n1-c1c(Cl)cccc1Cl,.
CCOC(=O)/C=C(\C)Nc1cc(-c2ccc(Cl)cc2)[nH]n1,.
O=C(CCc1ccccc1)Nc1nc(-c2ccccc2)cs1,.
Cc1ccc2nsnc2c1NC(=O)/C=C/c1ccccc1,.
C=CCN1C(=O)/C(=C\c2ccc(-c3cccc([N+](=O)[O-])c3)o2)C(=O)NC1=S,.
SMILES,DUSP3 inh
CCN1C(=O)/C(=C\c2ccc(-c3ccccc3Cl)o2)SC1=S,.
CN1C(=O)NC(=O)/C(=C/c2ccc(-c3ccc(C(=O)O)cc3)o2)C1=O,.
C=CCN1C(=O)/C(=C\c2cn(C)c3ccccc23)C(=O)NC1=S,.
Cc1cc(=O)oc2cc(OCC(=O)c3ccc(Cl)cc3)c(Cl)cc12,.
O=[N+]([O-])c1ccc(Cl)c(-n2ncnc2-c2cccc(Cl)c2)c1,.
O=C(O)c1cc(-c2cn[nH]c2-c2ccccc2)nc2ccc3ccccc3c12,110
COc1ccc(C(O)(CNCc2ccccc2)c2ccc(Br)cc2)cc1 (configuration not stated),.
CCOC(=O)c1[nH]nc2c1C(=O)N(c1ccc(OC)c(Br)c1)C2=O,.
CC(=O)Nc1ccccc1NC(=O)Cc1cccs1,.
C=CCN1C(=O)/C(=C\c2ccc(-c3ccc([N+](=O)[O-])cc3)o2)C(=O)NC1=S,62
CC1(C(=O)NCc2cccs2)CC1(Br)Br (configuration not stated),.
COc1cccc(C2C(C(=O)OCCc3ccccc3)=C(C)NC3=C2C(=O)CCC3)c1 (configuration not stated),.
C(=N\n1cnnc1)/c1cccc(OCCOc2ccccc2)c1,.
Cn1/c(=N/N=C/c2cccc(Cl)c2Cl)sc2ccccc21,.
COc1ccc(C2=C/C(=C/c3ccc(I)o3)C(=O)O2)cc1,.
CCn1cc(C=C2C(=O)NC(=S)NC2=O)c2ccccc21,76
Cn1c(-c2nc3ccccc3n2C)nc2ccccc21,.
CCOc1cc(/C=C/c2[nH]c(=O)[nH]c(=O)c2[N+](=O)[O-])ccc1O,.
O=C(O)c1cc(-c2cccc([N+](=O)[O-])c2)nc2ccccc12,.
CC(=O)Nc1ccccc1NC(=O)c1ccc(Br)cc1,.
CCOc1cc(/C=N/N=C(N)N)ccc1OCc1ccccc1,.
O=c1[nH]c(/C=C/c2ccccc2)c([N+](=O)[O-])c(=O)[nH]1,.
O=C1NC(=S)N/C1=C/c1ccc(-c2cc(C(=O)O)ccc2Cl)o1,.
CCOC(=O)c1conc1-c1ccc(N(CC)CC)cc1,.
O=C(Nc1ccc(F)cc1F)N1CCCc2ccccc21,.
SMILES,DUSP3 inh
CCCCOc1ccc(C(=O)Nc2sc(C)c(CC)c2C(N)=O)cc1,70
O=C1NC(=S)N(c2ccccc2)C(=O)/C1=C/c1ccc(O)c(Cl)c1,.
S=C(S)N(CCN(Cc1cccs1)C(=S)S)Cc1cccs1,98
O=C(O)c1ccc(NS(=O)(=O)c2cccs2)cc1,.
CCc1ccc(N2C(=O)/C(=C/c3ccc(I)o3)C(=O)NC2=S)cc1,.
COc1ccc(NC(=O)c2sc3cc(C)ccc3c2Cl)c([N+](=O)[O-])c1,.
O=C1NC(=S)N(c2ccc(F)cc2)C(=O)/C1=C/c1cc(Cl)c(O)c(Cl)c1,78
CCc1ccc(/C=C2\C(=O)NN(c3ccccc3)C2=O)cc1,.
